Measurements from PubChem BioAssay.
Activity calls are given as the source filed them. Unless noted, how the calls were made is not given here.

Experiments:
[1] = system: Wnt5a (protein binding on small-molecule microarray); assay: Wnt5a binders on small-molecule microarray, primary screen, biophysical, 635/667 nm fluorescence (AID 1142); conditions: 635 nm fluorescence, higher = more signal;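 further: fluorescence read at 667 nm with signal to noise per printed feature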
[2] = cell viability in Huh7 cells, primary screen, cytotoxicity control for HCV replication inhibitor project, CellTiter-Glo luminescence, basal, 48 h (AID 1143); conditions: Huh7 HCV replicon, higher = more signal, called active from +8 up or from −8 down;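 further: Huh7 hepatoma cells carrying a hepatitis C replication reporter with no stimulus; test concentration not given here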
[3] = P. aeruginosa biofilm formation inhibitors, primary screen, PAO1 strain, BacTiter-Glo luminescence, LB-PBS (AID 1144); conditions: 12 h, higher = more signal
[4] = CREB reporter modulators without forskolin, primary screen, cell-based, PC12, CRE-LacZ reporter, unstimulated (AID 1145); conditions: no forskolin, luminescence, 4.5 h, higher = more signal, called active from +8 up or from −8 down
[5] = CREB reporter modulators under forskolin, primary screen, cell-based, PC12, CRE-LacZ reporter, forskolin-stimulated (AID 1146); conditions: luminescence, 4.5 h, higher = more signal, called active from +8 up or from −8 down;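 further: PC12 cells with 6xCRE LacZ reporter stimulated by forskolin 10 µM; beta-galactosidase reporter signal reflecting CREB driven transcription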
[6] = biological target: Streptavidin (Streptomyces avidinii) (UniProt P22629); assay: streptavidin binders on small-molecule microarray, primary screen, artefact control for SMM compound annotation, biophysical, 635/667 nm fluorescence (AID 1147); conditions: streptavidin binding, higher = more signal;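 further: signal reflects streptavidin binding to arrayed compounds as a control protein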
[7] = small-molecule binders of probe aInhba, primary screen, biochemical, small-molecule microarray, 635/667 nm fluorescence (AID 1148); conditions: higher = more signal;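 further: score merges 667nm spot fluorescence with signal-to-noise for antibody binding to printed compounds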
Torsin-1A (Homo sapiens) [8] = biological target: Torsin-1A (Homo sapiens) (UniProt O14656); assay: torsin A binders from cell lysate, primary screen, small-molecule microarray, wild-type, 635/667 nm (AID 1149); conditions: COS7 hTOR1A-WT lysate, 635 nm fluorescence, higher = more signal
Torsin-1A (Homo sapiens) [9] = biological target: Torsin-1A (Homo sapiens) (UniProt O14656); assay: small-molecule binders of mutant TOR1A in lysate, primary screen, cell lysate, small-molecule microarray, COS7 lysate, 635/667 nm fluorescence (AID 1150); conditions: COS7 hTOR1A mutant lysate, 635 nm fluorescence, higher = more signal;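 further: score pools 667 nm emission and signal to noise measuring lysate protein binding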
[10] = system: Sonic hedgehog protein (Shh); assay: small-molecule binders of Shh protein, primary screen, biochemical, small-molecule microarray, 635/667 nm fluorescence (AID 1151); conditions: small-molecule microarray binding, 635 nm fluorescence; higher = more signal;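 further: Shh protein binding to compounds spotted on small-molecule microarray slides; score combines spot fluorescence intensity with signal-to-noise across triplicate slides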

Sequence of Torsin-1A (Homo sapiens) (O14656 whole entry, looked up): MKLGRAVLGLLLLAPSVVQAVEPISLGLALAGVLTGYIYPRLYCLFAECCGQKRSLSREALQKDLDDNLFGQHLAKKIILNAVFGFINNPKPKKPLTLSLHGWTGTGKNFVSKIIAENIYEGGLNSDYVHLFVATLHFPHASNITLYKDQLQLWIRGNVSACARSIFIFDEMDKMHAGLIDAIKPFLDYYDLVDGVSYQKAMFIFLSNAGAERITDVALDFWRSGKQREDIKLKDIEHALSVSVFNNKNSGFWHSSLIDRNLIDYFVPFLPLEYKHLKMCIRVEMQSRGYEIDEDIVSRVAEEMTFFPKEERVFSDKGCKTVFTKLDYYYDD
Sequence of Streptavidin (Streptomyces avidinii) (P22629 whole entry, looked up): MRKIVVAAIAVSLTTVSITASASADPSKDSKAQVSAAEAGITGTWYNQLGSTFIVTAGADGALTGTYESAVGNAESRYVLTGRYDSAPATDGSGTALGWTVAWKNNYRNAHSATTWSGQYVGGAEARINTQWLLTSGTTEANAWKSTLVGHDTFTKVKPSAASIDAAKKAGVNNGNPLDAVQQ

Compound | composite z-score [1] | z-score [2] | z-score [3] | z-score [4] | z-score [5] | composite z-score [6] | composite z-score [7] | composite z-score (Torsin-1A (Homo sapiens) [8]) | composite z-score (Torsin-1A (Homo sapiens) [9]) | composite z-score [10]
CC(C)N1CC=CC23O[C@@H]4C=CCCOC(=O)C4[C@H]2C(=O)N(CCCCCCO)[C@@H]3C1=O (stereo not given in full) | -0.952 | 0.471 (inactive) | -0.454 (inactive) | -0.488 (inactive) | -0.905 (inactive) | -0.717 | -0.003 | -1.12 | -1.57 | 0.011
C[C@@H](c1ccccc1)N1C(=O)[C@H]2[C@H]3[C@H](O)[C@H](O)CC(=NOC[C@@H](O)COCc4ccco4)[C@@H]3CC[C@H]2C1=O | -0.253 | 0.333 (inactive) | -0.0196 (inactive) | -0.292 (inactive) | 0.236 (inactive) | -0.485 | -0.176 | -0.304 | -0.294 | -0.494
CO[C@H]([C@@H](C)[C@H](OC)c1ccccc1)[C@H](C)[C@@H](OC)[C@H](C)C(C)=O | -0.183 | 0.0807 (inactive) | 0.185 (inactive) | -0.98 (inactive) | -0.358 (inactive) | -0.554 | 0.809 | -0.225 | -0.327 | 0.497
C[C@@H](c1ccccc1)N1C(=O)[C@H]2[C@H]3[C@H](O)[C@H](O)CC(=NNC(=O)OCc4ccccc4)[C@H]3CC[C@H]2C1=O | 0.15 | -0.0242 (inactive) | 0.158 (inactive) | 0.423 (inactive) | -0.0874 (inactive) | 0.0456 | -0.317 | -0.184 | -0.289 | -0.108
